The source of these data is ChEMBL document CHEMBL4513216, “Probing the Open Global Health Chemical Diversity Library for Multistage-Active Starting Points for Next-Generation Antimalarials” (ACS Infect Dis, 2020).

The whole screen tested about 69,000 compounds, of which about 8,600 (12%) showed an effect of 50% or more. The full list was thinned out, with strong results kept by preference.

The subject of the test is Plasmodium berghei. As to the kind of experiment: Screen against P. berghei liver stage (PbLuc), transformed with Luciferase, at 10uM. It counts as functional, HepG2. The settings on record: tested at 10 uM.
`Fc1ccc(CN2CCCC(c3nccnc3-n3ccnc3)C2)cc1` (centres undefined): the INHIBITION is 6.32%.

On to `O=C(NCCCNc1ccc(C(F)(F)F)cn1)c1ccc(F)cc1F`, for which the INHIBITION came to -23.9%.

For `Cc1cc(CNC2(c3ccccc3F)CC2)no1`, the INHIBITION is recorded as -4.73%. Take `O=C1CCC(c2nc(C3CCN(C(=O)C4CC4)CC3)no2)N1` (centres undefined): the INHIBITION was 14%. Consider `Cc1noc(C)c1CN1C[C@@H]2COC[C@@H](CC(=O)N3CCCCO3)[C@@H]2C1`, for which the INHIBITION amounted to 41.6%. Consider `CC(=O)Nc1nc(CN(C)CC2CCCN2c2cccnn2)cs1` (centres undefined), for which the INHIBITION was found to be 51.7%. To `O=C(Cc1ccsc1)N1C[C@@H]2COC[C@]2(COCc2cccnc2)C1` belongs 30.3%. With `Cc1nc(C(C)Nc2nc3c(s2)c(C)nn3C)n[nH]1` (centres undefined) the figure was 52.1%.

In the case of `CCn1nc(C)c2nc(C(C)C)nc(NCCc3ccc(O)cc3)c21`, the INHIBITION is on record as 68.1%. To `CC(C)CCC(=O)N1CCN(C(=O)c2ccc3nccn3c2)CC1` belongs 24.2%; to `CNC(=O)NC(=O)CCSCc1cc(F)cc2cccnc12`, 11.5%.

In the case of `CCn1nc(C)cc1C(=O)N1CCC(Nc2ccc(C)nn2)CC1`, the INHIBITION was 57.7%.

Consider `CC(C)(O)CCc1cccc(C(=O)N2CCC[C@H]2CN2CCCC2)c1`, for which the INHIBITION worked out at 1.56%.

`COc1cccc(N2CCN(CCC(=O)NC3CCCCC3)CC2)c1`: the INHIBITION is on record as 64.6%. To `CN(Cc1cc[nH]n1)C(=O)c1cn(Cc2c(F)cccc2F)nn1` belongs 19.3%; to `Cn1cc(CN2CCC[C@]3(C[C@@H](Oc4ccccn4)CO3)C2)cn1`, 15.6%; to `O=C(Nc1cccnc1-n1cc(Cl)cn1)C1CCCCC1`, 52.6%. For `CCCc1cnc(C)nc1N1CCC(Cn2cc(CN(C)C)nn2)CC1`, the INHIBITION is reported as -16.1%. Take `Cc1nc(C)c(C(=O)N2CCC(O)(Cn3ccc4ccncc43)CC2)s1`: the INHIBITION is listed as -57.4%. To `OC1(CN2CCC(Oc3cccc(C(F)(F)F)c3)CC2)CCNC1` (centres undefined) belongs 87.7%; to `CN1CCO[C@@H]2CN(S(=O)(=O)c3ccc(F)cc3)CC[C@@H]2C1`, 16.9%. With `CNC(=O)c1cccnc1NCc1ccc(-n2cccn2)cc1` the figure was 26.4%; with `CCC(C(=O)Nc1ccc2c(C)n[nH]c2c1)N1CCCC1=O` (centres undefined), 53.6%. To `Cn1cc(C(=O)Nc2ccc3c(c2)CN(C(=O)C2CC2)CC3)nn1` belongs -7.25%.

Regarding `COc1cccc(-c2noc(-c3ccc(NCCCN)nc3)n2)c1OC`, the INHIBITION came out at 46.7%.

As for `CCc1ccc(CC)c(NCc2cnc(N3CCOCC3)nc2)c1`, the INHIBITION was -36.4%. To `Cc1nc([C@@H]2C[C@H]3CN(Cc4ccc5c(c4)OCO5)C[C@H]3O2)no1` belongs 29.4%. To `CNC(=O)[C@@H](C)NC(=O)c1cc(-c2ccc(F)cc2)c(C)s1` belongs 12.4%; to `COCCN1CC(=O)N2CC[C@@H](O)C[C@H]2C1=O`, 10.615%. To `CNc1snc(C)c1C(=O)N1CCC(Nc2ccc(C)nn2)CC1` belongs 1.15%; to `Cc1nc(CN(C)C2CCN(Cc3ccc(C(N)=O)cc3)C2)no1` (centres undefined), -27.8%. Consider `Cc1n[nH]c(CCC(=O)N2CCOC(Cc3ccc(F)cc3)C2)c1C` (centres undefined), for which the INHIBITION worked out at 55.4%. `CN(C)C(=O)N1CCC2(CC(=O)N(c3ccc4c(c3)OCO4)C2)C1` (centres undefined): the INHIBITION is on record as -4.02%. To `Cc1cccc(CN2CCOCC2c2[nH]ncc2C)n1` (centres undefined) belongs 31.9%.

For the compound `Cc1nn(C)c2cnn(CC(=O)NCc3ccc4c(c3)OCO4)c12`, the INHIBITION is listed as 36.6%.

As for `Cc1cc(C(F)(F)F)nn1CCCNC(=O)C1CCCC1`, the INHIBITION is listed as 43.2%. With `COc1ccc(CNc2nncs2)cc1F` the figure was 8.05%; with `CC(c1nc(C2CC2)no1)N1CCN(Cc2noc(C3CC3)n2)CC1` (centres undefined), 51.1%. To `CC(C)CNc1nccc(-c2cnc3sc(Cl)cn3c2=O)n1` belongs 2.6%; to `CN1CCN(CCCN(C)S(=O)(=O)C2CCCCC2)CC1`, 43.2%.

For the compound `CN(Cc1ccc(C#N)cc1)C(=O)c1ccn(C)c(=O)c1`, the INHIBITION is 33.4%.

As for `COc1cc(C(=O)N2CCC(Nc3cccnc3)CC2)ccc1C`, the INHIBITION is -22.1%. To `CN(C)Cc1cn(-c2ccccc2C(=O)NCC2CCCCN2C)cn1` (centres undefined) belongs 29.95%; to `FC(F)(F)CCc1ncnn1-c1ccc2c(c1)OCO2`, -147%; to `CCc1nnc2n1CCN(C(=O)CCc1ccc(C)c(Cl)c1)C2`, -27%. Turning to `Cc1cc(C(=O)Nc2cnn(CC(F)(F)F)c2)nc(N(C)C)n1`, the INHIBITION is on record as 0.91%. As to `Cn1cc(C(=O)NCc2cncc3c2CCN(c2ccccn2)C3)cn1`, the INHIBITION is listed as 34%. As to `c1cc(-c2ccc3c(c2)CCC32CCNCC2)ccn1`, the INHIBITION was 57.1%.

With `CCC(C)(C)n1nnnc1C(c1cccs1)N1CCc2ccccc2C1` (centres undefined), the INHIBITION was determined as 51.4%. To `CCCN1CCN(C(=O)c2cccc(C)n2)[C@H]2CS(=O)(=O)C[C@H]21` belongs 21.2%; to `O=C(c1ccco1)N1CCn2cc(CN3CCCC3)nc2C1`, 25.2%; to `CCn1ccnc1CN1CCCC(CO)(Cc2cccc(OC)c2)C1` (centres undefined), 23.7%. In the case of `CC(=O)NCCn1ccnc1-c1cccc(C(C)N(C)C)c1` (centres undefined), the INHIBITION is 30.3%. To `COc1ncccc1C(=O)N1CC[C@]2(C[C@@H](Oc3cccnc3)CO2)C1` belongs 6.66%; to `Cn1cnnc1S(=O)(=O)Cc1cc(Cl)c2c(c1)OCCO2`, 63.8%.

In the case of `Cc1csc(N2CCN(Cc3cscn3)CC2C)n1` (centres undefined), the INHIBITION was 45.9%.

`CCOc1cc([C@@H]2N[C@H](c3nccs3)Cc3ccsc32)ccc1OC`: the INHIBITION was 25.05%. For the compound `CCCN1CCCC2(CCN(Cc3cncn3C3CCCCC3)C2)C1=O` (centres undefined), the INHIBITION was determined as -21.5%. Take `CS(=O)(=O)N1CCCC1c1ccnc2nccn12` (centres undefined): the INHIBITION worked out at 10.3545%. `CSCC(=O)N1CCCN(Cc2cscn2)CC1`: the INHIBITION is listed as 7.77%. Consider `CCc1nc(C2CCCN2C(=O)c2cc(C3CC3)[nH]n2)no1` (centres undefined), for which the INHIBITION amounted to 9.32%. With `NCc1ccc(Oc2ccc(F)c(F)c2)cc1C(F)(F)F`, the INHIBITION came to 26.1%. To `COc1ccc(N(c2ccc(OC)cc2)c2ccc(C(=O)O)s2)cc1` belongs 69.3%; to `O=C1CN(C(=O)C2CCCCC2)CC(O)CN1Cc1ccco1` (centres undefined), -11.1%; to `COCCN(C)C1COC2(CCN(Cc3ccccn3)CC2)C1` (centres undefined), 25.2%. As to `COCCN1CCN(CCS(=O)(=O)c2cccc(OC)c2)CC1`, the INHIBITION is listed as 92.8%. To `CNC(=O)c1cc2c(nc1NCC1CC1)CCN(c1ncccn1)CC2` belongs -17.1%; to `CCn1c(=O)c2cc(S(N)(=O)=O)ccc2n(CC)c1=O`, 2.84%; to `Cc1occc1C(=O)N1CCC2(CCN(C(=O)c3cccnc3)C2)CC1`, 28.5%. To `CC(C)N(C)C(=O)CN1C(=O)OC[C@@H]1c1ccccc1` belongs 58.2%. With `Cc1cc(C2CCCN2C(=O)NCc2ccccn2)on1` (centres undefined) the figure was 48.5%; with `Clc1ccccc1C1(c2ccnc(-c3ccncc3)n2)CCNCC1`, 55.1%.

Turning to `CCCn1cnc(NC(=O)NCC2CCS(=O)(=O)C2)n1` (centres undefined), the INHIBITION was 42.6%. As for `Cc1c(CNC(=O)c2cn(CCC3CCCCN3)nn2)cnn1C` (centres undefined), the INHIBITION is -70.7%.
